The source of these data is ChEMBL document CHEMBL3988442, “University of Dundee, Small-Polar-MMV Screening Library” (2021).

For some of these results: Measured potencies and affinities stand elsewhere.

Design in all cases: scale not given: direction of the effect not stated beside the values
Assay [1] deals with Protein translocase subunit SecA (Escherichia coli (strain K12)) (UniProt P10408). Put plainly: Assay to Identify E. coli SecA ATPase Inhibitors. In kind it is functional. As to conditions: 30 µM.
For assay [2], the target named is T1, Ubiquitin-activating enzyme e1, putative (Leishmania donovani (strain BPK282A1)) (UniProt E9BSI1).
T1 sequence (whole entry): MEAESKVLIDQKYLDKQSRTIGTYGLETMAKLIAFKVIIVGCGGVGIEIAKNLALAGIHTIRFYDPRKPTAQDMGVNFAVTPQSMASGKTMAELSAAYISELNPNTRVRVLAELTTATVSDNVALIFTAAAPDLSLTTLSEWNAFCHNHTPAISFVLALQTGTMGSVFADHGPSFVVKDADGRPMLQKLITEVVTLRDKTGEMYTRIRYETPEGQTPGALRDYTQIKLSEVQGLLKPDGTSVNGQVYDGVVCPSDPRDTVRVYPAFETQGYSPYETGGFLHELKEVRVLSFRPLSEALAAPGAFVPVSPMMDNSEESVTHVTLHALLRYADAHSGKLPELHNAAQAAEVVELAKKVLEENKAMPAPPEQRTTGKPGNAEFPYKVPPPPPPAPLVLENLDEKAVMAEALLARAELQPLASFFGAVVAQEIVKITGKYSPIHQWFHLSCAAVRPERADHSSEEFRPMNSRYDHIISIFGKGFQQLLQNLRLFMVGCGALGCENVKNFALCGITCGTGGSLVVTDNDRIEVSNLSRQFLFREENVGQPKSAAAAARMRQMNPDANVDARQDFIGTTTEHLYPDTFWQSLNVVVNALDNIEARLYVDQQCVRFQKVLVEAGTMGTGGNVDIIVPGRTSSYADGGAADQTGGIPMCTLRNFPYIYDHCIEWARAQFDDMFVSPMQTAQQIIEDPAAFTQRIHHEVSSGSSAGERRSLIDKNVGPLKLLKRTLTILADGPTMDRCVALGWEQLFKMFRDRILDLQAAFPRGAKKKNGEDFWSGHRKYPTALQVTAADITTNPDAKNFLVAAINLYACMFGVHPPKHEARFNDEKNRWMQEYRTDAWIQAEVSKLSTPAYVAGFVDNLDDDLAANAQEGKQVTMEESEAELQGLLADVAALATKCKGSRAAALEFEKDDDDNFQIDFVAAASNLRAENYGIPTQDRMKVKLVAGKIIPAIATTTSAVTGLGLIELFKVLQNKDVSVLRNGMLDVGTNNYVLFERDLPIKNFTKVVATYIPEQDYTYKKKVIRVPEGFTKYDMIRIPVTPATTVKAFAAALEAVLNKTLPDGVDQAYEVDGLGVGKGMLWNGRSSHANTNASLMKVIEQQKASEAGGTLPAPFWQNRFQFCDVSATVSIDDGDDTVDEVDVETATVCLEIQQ
As to the kind of experiment: Leishmania donovani Ubiquitin Activating Enzyme (LdE1). In kind it is functional. Particulars: 30 µM.

Assay [3] addresses AMP-activated protein kinase, AMPK (Homo sapiens) (UniProt P54646+O43741+P54619+Q9UGJ0+Q9Y478+Q13131+Q9UGI9). Put plainly: AMP-dependent Kinase enzyme assay. An in vitro enzyme assay that detects ADP turnover that is directly proportional to AMPK activity. This uses naive AMPK that is activated during the assay with MK-8722. In kind it is functional. As to conditions: 30 µM.
Assay [4] has as its target Sialic acid-binding Ig-like lectin 9 (Homo sapiens) (UniProt Q9Y336). Put plainly: Hs-Siglec9 ALPHAscreen SOP 20170721. As to conditions: 10 µM.
For another assay, the system named is Trypanosoma cruzi. As to the kind of experiment: Trypanosoma cruzi phosphomannomutase and mannose-1-phosphate guanylyltransferase assay. Type of assay: functional. Particulars: 10 µM.
Assay [5] deals with T2, Arginase-2, mitochondrial (Homo sapiens) (UniProt P78540).
T2 sequence (whole entry): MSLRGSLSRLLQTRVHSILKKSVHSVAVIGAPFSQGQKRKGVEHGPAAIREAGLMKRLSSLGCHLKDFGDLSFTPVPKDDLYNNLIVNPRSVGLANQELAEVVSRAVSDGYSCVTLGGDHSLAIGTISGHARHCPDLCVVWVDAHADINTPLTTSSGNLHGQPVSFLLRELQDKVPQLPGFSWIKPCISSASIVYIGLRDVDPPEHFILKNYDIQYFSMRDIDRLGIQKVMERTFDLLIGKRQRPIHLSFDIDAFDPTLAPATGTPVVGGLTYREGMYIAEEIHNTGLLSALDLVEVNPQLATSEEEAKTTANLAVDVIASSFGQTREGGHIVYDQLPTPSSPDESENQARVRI
As to the kind of experiment: in vitro enzyme assay to detect the production of urea directly proportional to the activity of Arginase II. Note: in the data most compounds retested in dose-response had high values. Type of assay: functional. Particulars: 33.3 µM.

Assay [6] has as its target T3, Proteasome subunit beta (Trypanosoma cruzi) (UniProt O96673).
T3 sequence (whole entry): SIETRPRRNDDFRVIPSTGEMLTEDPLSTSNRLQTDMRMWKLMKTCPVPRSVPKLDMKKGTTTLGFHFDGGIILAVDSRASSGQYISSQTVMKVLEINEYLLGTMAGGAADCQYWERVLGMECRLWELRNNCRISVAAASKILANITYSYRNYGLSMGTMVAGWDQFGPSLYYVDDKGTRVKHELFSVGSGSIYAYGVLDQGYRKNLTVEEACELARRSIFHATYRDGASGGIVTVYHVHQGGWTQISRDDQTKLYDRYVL
Put plainly: Trypanosoma cruzi proteasome chymotrypsin-like activity (TcProtChymo) assay. Note: in the data most compounds retested in dose-response had high values. As to conditions: 9.37 µM. Type of assay: functional.

The species entered for a further assay is Homo sapiens. As to the kind of experiment: To identify inhibition of the IFN signalling (Jak-Stat) pathway via expression of an eGFP reporter gene under the control of an IFN-stimulated response element (ISRE) containing MxA promoter. Type of assay: functional. As to conditions: 30 µM. (In general: In a reporter assay the amount or activity of a reporter protein is the signal.)

In assay [7] the target is T4, Tyrosyl-tRNA synthetase, putative (Trypanosoma cruzi (strain CL Brener)) (UniProt Q4DSP6).
T4 sequence (whole entry): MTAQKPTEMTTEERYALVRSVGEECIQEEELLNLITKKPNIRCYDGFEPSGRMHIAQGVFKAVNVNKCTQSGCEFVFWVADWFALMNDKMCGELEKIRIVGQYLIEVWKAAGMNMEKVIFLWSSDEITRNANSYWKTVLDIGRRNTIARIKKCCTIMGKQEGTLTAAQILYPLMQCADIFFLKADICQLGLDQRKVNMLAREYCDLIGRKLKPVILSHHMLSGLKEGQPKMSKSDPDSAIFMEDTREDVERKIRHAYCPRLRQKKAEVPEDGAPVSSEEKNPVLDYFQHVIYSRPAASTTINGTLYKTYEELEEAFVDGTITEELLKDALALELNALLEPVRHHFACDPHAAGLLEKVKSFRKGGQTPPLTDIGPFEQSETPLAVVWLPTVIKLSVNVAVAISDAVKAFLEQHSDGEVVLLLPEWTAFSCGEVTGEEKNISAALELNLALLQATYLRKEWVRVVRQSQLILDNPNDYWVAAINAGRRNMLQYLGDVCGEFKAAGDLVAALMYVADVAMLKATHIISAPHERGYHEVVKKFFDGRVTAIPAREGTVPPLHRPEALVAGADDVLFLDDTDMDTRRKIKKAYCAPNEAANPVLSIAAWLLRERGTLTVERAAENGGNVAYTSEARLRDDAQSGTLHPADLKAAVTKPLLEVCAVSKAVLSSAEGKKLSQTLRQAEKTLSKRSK
Put plainly: Trypanosoma cruzi tyrosyl tRNA synthetase (TcYRS) _High Tyrosine SOP. Note: in the data most compounds retested in dose-response had high values. Type of assay: functional. As to conditions: 30 µM.

Assay [8] concerns the target T4, Tyrosyl-tRNA synthetase, putative (Trypanosoma cruzi (strain CL Brener)). As to the kind of experiment: Trypanosoma cruzi tyrosyl tRNA synthetase (TcYRS) SOP. In kind it is functional. Particulars: 30 µM.
Assay [9] has as its target Chromo domain-containing protein 1 (Saccharomyces cerevisiae (strain ATCC 204508 / S288c) (Baker's yeast)) (UniProt P32657). As to the kind of experiment: ScCHD-1 Enzyme Inhibition Assay. Note: in the data most compounds retested in dose-response had high values. In kind it is functional. As to conditions: 30 µM.

Sequence of Sialic acid-binding Ig-like lectin 9 (Homo sapiens) (Q9Y336 whole entry): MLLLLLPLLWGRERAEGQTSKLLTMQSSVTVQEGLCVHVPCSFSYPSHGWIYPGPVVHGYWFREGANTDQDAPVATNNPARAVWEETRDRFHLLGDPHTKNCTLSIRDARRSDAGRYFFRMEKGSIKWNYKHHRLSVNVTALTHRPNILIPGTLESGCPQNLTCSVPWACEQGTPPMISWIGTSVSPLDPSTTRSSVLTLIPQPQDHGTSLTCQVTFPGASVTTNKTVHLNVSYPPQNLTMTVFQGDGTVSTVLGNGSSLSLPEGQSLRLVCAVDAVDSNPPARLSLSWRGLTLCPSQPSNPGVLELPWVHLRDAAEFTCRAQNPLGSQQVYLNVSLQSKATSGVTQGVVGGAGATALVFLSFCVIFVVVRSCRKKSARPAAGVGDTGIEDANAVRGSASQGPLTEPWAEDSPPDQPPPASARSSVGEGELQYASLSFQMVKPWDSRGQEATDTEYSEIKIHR
Sequence of Protein translocase subunit SecA (Escherichia coli (strain K12)) (P10408 whole entry): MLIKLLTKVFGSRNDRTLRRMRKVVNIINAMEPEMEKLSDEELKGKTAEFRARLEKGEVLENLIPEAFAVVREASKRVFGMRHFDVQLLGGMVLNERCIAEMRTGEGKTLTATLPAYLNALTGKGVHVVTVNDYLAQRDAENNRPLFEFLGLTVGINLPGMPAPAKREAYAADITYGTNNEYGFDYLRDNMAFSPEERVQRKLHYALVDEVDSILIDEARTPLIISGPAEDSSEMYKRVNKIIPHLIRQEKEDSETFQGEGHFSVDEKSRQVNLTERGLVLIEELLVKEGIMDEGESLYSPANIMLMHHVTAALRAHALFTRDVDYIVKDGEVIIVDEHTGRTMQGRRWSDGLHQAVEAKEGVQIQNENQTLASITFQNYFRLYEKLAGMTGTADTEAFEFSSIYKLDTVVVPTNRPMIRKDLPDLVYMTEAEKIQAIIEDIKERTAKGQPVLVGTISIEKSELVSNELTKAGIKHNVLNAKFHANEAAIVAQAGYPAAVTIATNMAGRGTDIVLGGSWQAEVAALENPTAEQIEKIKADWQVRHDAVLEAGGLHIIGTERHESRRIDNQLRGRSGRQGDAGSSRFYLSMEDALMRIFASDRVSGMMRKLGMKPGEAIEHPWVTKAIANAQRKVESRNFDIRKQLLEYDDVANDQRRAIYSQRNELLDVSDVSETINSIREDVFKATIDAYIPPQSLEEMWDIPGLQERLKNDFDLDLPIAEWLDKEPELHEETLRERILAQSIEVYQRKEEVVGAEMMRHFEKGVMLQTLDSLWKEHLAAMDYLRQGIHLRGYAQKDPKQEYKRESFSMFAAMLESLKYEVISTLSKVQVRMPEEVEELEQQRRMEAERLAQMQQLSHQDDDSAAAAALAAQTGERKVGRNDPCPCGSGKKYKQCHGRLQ
Sequence of Chromo domain-containing protein 1 (Saccharomyces cerevisiae (strain ATCC 204508 / S288c) (Baker's yeast)) (P32657 whole entry, the tested form may be a part): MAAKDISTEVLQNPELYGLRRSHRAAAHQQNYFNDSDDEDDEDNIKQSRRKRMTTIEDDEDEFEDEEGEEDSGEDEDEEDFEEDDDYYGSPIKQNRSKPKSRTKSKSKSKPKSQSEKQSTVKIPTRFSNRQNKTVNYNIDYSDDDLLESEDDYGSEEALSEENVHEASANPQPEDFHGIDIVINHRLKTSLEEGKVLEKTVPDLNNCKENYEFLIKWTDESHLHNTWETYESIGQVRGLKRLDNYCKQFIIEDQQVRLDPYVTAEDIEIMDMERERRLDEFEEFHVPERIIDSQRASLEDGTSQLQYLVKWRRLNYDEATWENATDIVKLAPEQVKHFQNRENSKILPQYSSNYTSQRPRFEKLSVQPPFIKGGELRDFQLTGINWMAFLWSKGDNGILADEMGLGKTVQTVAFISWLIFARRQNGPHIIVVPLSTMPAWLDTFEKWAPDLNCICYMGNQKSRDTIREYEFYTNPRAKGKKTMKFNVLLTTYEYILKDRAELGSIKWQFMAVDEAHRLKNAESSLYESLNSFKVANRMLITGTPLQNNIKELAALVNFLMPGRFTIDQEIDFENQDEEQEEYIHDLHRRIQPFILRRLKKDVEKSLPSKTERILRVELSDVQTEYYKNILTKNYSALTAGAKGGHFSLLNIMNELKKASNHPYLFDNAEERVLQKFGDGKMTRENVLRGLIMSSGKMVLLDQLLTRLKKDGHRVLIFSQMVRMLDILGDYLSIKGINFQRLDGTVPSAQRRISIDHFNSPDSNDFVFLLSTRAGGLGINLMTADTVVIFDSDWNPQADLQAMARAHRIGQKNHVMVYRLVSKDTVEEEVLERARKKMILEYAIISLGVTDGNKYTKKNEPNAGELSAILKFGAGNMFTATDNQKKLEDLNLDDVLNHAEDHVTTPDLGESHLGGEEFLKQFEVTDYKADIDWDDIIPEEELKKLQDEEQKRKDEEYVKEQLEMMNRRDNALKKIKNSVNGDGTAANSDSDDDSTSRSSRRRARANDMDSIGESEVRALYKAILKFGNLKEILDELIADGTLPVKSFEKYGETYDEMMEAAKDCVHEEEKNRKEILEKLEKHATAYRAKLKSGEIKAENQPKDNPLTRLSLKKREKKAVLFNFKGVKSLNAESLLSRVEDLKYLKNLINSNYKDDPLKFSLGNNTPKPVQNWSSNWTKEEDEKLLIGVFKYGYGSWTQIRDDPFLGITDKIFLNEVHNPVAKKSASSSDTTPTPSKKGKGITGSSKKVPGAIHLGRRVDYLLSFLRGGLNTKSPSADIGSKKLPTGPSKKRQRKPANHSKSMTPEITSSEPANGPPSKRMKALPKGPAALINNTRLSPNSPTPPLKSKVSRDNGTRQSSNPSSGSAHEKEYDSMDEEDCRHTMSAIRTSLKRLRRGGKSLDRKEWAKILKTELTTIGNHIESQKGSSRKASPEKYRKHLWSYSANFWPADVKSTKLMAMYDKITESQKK

Regarding `COc1cc(CNCc2c(C)nn(C)c2N(C)C)ccn1`, the Percent Effect in [1] was -2.79%; in assay [2] it was 5.41%; in [3], -15.9%; in [4], 8.34%; in the assay on Trypanosoma cruzi, 4.25%; in assay [5], -3.61%. The Percent Effect was 1.62% in [6]; 9.11% in the assay filed under Homo sapiens; 4.43% in [7]; 18.5% in [8]; -11.1% in [9].
As to `CCn1cnnc1C1CCN(C(=O)C(OC)c2ccccc2)CC1` (stereo not drawn), the Percent Effect in [1] was -2.02%; in assay [2], 18.2%; in [3], 6.32%; in assay [4] it was -9.96%; with Trypanosoma cruzi it was 5.58%; in assay [5], -1.05%. The Percent Effect in [6] was 17.9%; in the assay filed under Homo sapiens, -11%; in assay [7], 8.57%; in assay [8], 18.8%; in [9], -17.7%.
As to `N#Cc1ccccc1OCCN1CCC(N2CCNC2=O)CC1`, the Percent Effect was -1.9% in assay [1]; 5.41% in assay [2]; -4.78% in assay [3]; 2.6% in [4]; 0.65% in the assay with Trypanosoma cruzi; -1.29% in assay [5]. Moreover, the Percent Effect in assay [6] was 6.28%; in the assay filed under Homo sapiens it was 8.35%; in assay [7] it was 6.93%; in assay [8], 13.4%; in assay [9] it was -0.203%.
Regarding `CC(C)C(=O)N1CCN(Cc2csc(-c3ncccn3)n2)CC1`, the Percent Effect in assay [1] was -3.04%; in [2], 0%; in assay [3], 9.34%; in assay [4], 3.09%; with Trypanosoma cruzi it was 1.27%; in [5] it was 0%. Also, the Percent Effect in assay [6] was 11.4%; in the assay listed under Homo sapiens, 2.18%; in [7], 4.25%; in assay [8], 10.4%; in assay [9], -1.19%.
With `O=C1NC2(CCN(C(=O)c3ccccc3)CC2)CC1c1cccnc1` (stereo not drawn), the Percent Effect is -4.51% in assay [1]; -2.74% in [2]; -3.55% in assay [3]; 5.92% in [4]; 9.32% in the assay on Trypanosoma cruzi; -6.39% in assay [5]. Besides, the Percent Effect in assay [6] is 2.65%; in the assay filed under Homo sapiens, -28.6%; in [7] it was 6.25%; in assay [8], 13.6%; in assay [9] it was -2.24%.
With `O=C(Cc1ccccc1F)N1CCN(C(=O)c2cccc(F)c2)CC1`, the Percent Effect is 0.735% in assay [1]; 7.89% in assay [2]; -4.8% in assay [3]; -9.01% in assay [4]; -7.69% with Trypanosoma cruzi; 3.55% in assay [5]. Besides, the Percent Effect in [6] is 18.9%; in the assay filed under Homo sapiens it was 13.3%; in assay [7], 0%; in [8], -59.7%; in assay [9], 27.2%.
As to `Cc1noc(CN2CCN(Cc3cccs3)CC2)n1`, the Percent Effect in [1] is -0.284%; in assay [2] it was 15.6%; in assay [3] it was 3.17%; in [4], -3.65%; in the assay on Trypanosoma cruzi, -5.24%; in [5], 4.27%. For the same compound, the Percent Effect in assay [6] is 0.845%; in the assay filed under Homo sapiens, 22.4%; in assay [7], 6.8%; in assay [8], 19.5%; in [9], -5.19%.
`COc1ccc(NC(=O)c2ccc(-n3ncc(C#N)c3N)cc2)cn1`: the Percent Effect in assay [1] is -3.59%; in assay [2], 10.1%; in assay [3], 0.744%; in assay [4], 15.3%; in the assay with Trypanosoma cruzi, -3.68%; in assay [5] it was -4.94%. The Percent Effect in assay [6] is 0.901%; in the assay listed under Homo sapiens, 8.55%; in assay [7] it was 4.43%; in assay [8], 8.86%; in [9], -4.68%.
